Assay results taken from PubChem BioAssay AID1347076 (National Center for Advancing Translational Sciences (NCATS), 2019).
Screen size: about 400,000 compounds; about 13,000 (3.2%) were called active. Another 18% or so got no clear call; they are omitted. Calls come from the whole dose curve; as a rule, active = well fitted cell-killing curve with a large enough effect; inconclusive = small, poorly fitted or top-dose-only effect, or effect the other way; inactive = flat fitted curve, though single readings scatter. What follows is part of a selection rich in actives, with near analogues and random picks from the rest.

assay: qHTS assay for MDR1-selective chemotherapeutics: Primary screen using the drug-selected MDR subline cells KB-V1; conditions: KB-V1 MDR cells viability, CellTiter-Glo, 72 h; series mostly up to 46.1 µM; activity change, negative = cytotoxicity: at the top concentration; note: nearly all actives have a fitted effect of over 60% in size
Source text: A prime difficulty in effectively treating cancer is the development of cellular resistance to multiple structurally unrelated anticancer drugs, a phenomenon known as multidrug resistance (MDR). […] Numerous strategies to overcome P-gp-mediated MDR have been explored, including the design of drugs that evade recognition and efflux, and development of inhibitors to block efflux and restore drug accumulation. […] An alternative approach is to exploit resistance by identifying drugs that target MDR cells over the non-resistant parental cells from which they were selected. […] The development of MDR1-selective agents represents a new strategy for resolving multidrug resistance, as it remains a long-standing clinical challenge for cancer chemotherapy.
Our goal is to identify compounds that selectively kill P-gp-expressing MDR cells. We will identify MDR1-selective compounds by comparing toxicity of compounds in the screening library against parental, drug-naive (KB-3-1) adenocarcinoma cells as well as their drug-selected MDR sub-line (KB-V1). The differential toxicity of compounds against these two cell lines will be used to identify MDR1-selective compounds, whose cytotoxicity is potentiated, rather than diminished, by P-gp expression. This assay will be utilized to conduct a quantitative high-throughput screen (qHTS) in collaboration with the NIH Chemical Genomics Center to identify selective agents, and probe hits arising from the screen will be validated using secondary assays and characterized through a well-established follow-up research program. This screen was run against the entire NCGC library collection of about 400,000 compounds.
NIH Molecular Libraries Probe Production Network [MLPCN]
NIH Chemical Genomics Center [NCGC]
PI: Michael Gottesman, National Cancer Institute, NIH
Briefly, 5 microL of media containing either KB-V1 cells (columns 1-2, 4-48) are dispensed into Greiner white, treated solid-bottom 1536-well assay plates (media-only control is added to column 3). Compounds are then transferred via Kalypsys pin tool equipped with 1536-pin array (10 nL slotted pins, V&P Scientific, San Diego, CA). Following addition of compound, the plates are incubated at 37 degrees C for 72 hours. CellTiter-Glo (2.5 µL/well) is then added, and the plates are read in a ViewLux reader (Perkin-Elmer, clear luminescence filter, 1 second exposure, 1x binning) following a 10 minute incubation. All cells are dispensed in DMEM phenol-red free media containing 10% FBS.
Library plates were screened starting from the lowest and proceeding to the highest concentration. Vehicle-only plates, with DMSO being pin-transferred to columns 5-48, will be inserted uniformly at the beginning and the end of each library in order to monitor and record any shifts in the background, which can be affected by reagent dispensers or loss in enzyme activity over time. Screening data will be corrected, normalized, and concentration-effect relationships will be derived by using publicly-available NCGC, NCATS curve fitting algorithms (http://ncgc.nih.gov/pub/openhts).
% is set by controls: 0 for no effect and ±100 for the full control effect; potency is the fitted concentration of half-maximal effect.

Row | SMILES | activity change, negative = cytotoxicity | Potency
1 | Cc1nn(-c2ccccc2)c(C)c1/C=N/NC(=O)CSc1nc2ccccc2c(=O)n1-c1ccccc1 | -1.83% (inactive) | 
2 | Cc1ccc([C@@H]2CC(=O)[C@@H]3CN(S(=O)(=O)c4ccc(C)cc4)[C@H](c4ccccc4F)C[C@@H]3N2S(=O)(=O)c2ccc(Cl)cc2)cc1 | 2.77% (inactive) | 
3 | CC1(C(=O)Nc2cccc3cccnc23)CCN1C(=O)CCC1CCCC1 (stereo unspecified) | 3.6% (inactive) | 
4 | COc1cccc(CNC(=O)Cc2csc3nc(-c4ccccc4)cn23)c1 | 2.91% (inactive) | 
5 | CC(C)(C)OC(=O)NNc1c2ccccc2nc2ccccc12 |  | 9.2 µM (active)
6 | COc1ccc(-c2nn(-c3ccccc3)cc2/C=N/Nc2ccccn2)cc1OC |  | 3.66 µM (active)
7 | COc1cccc(C(NC(C)=O)c2nc(-c3ccccc3OC)cs2)c1 (stereo unspecified) | -18.7% (inactive) | 
8 | COc1ccc2c(c1)CCc1c(C(=O)Nc3c(C)n(C)n(-c4ccccc4)c3=O)noc1-2 |  | 18.4 µM (active)
9 | C=CCn1c(SCC(=O)c2ccc(Br)cc2)nnc1C(C)NC(=O)Cc1ccc(OC)cc1 (stereo unspecified) | 0.852% (inactive) | 
10 | Cc1ccn(CC(=O)N2N=C(C(F)F)CC2(O)C(F)F)n1 (stereo unspecified) | 13.8% (inactive) | 
11 | CC(=O)N1c2ccc(S(=O)(=O)N3CCCC(C(=O)Nc4cccc(Cl)c4)C3)cc2CC1C (stereo unspecified) | -8.22% (inactive) | 
12 | C=CCOc1ccccc1/C=N/NC(=O)Cc1ccccc1 | -7.11% (inactive) | 
13 | O=C(CSc1nnc(-c2ccco2)n1-c1ccccc1)NCCc1ccccc1 | -20.9% (inactive) | 
14 | O=C(CSc1nnc2scc(-c3ccc(F)cc3)n12)NCc1ccco1 | -5.87% (inactive) | 
15 | COC(=O)c1sccc1NC(=O)c1ccc(Cl)cc1 | -6.52% (inactive) | 
16 | CCNC(=O)C1CCCN(C(=O)c2cc(F)ccc2C)CC1 (stereo unspecified) | -22.9% (inactive) | 

Row | SMILES | activity change, negative = cytotoxicity | Potency
17 | CCN(CC)C(=O)CN(c1cccc(OC)c1)S(=O)(=O)c1ccc(C)cc1 | -18.1% (inactive) | 
18 | COc1cccc(OCCn2c(-c3ccc(Br)cc3)nc3ccccc3c2=O)c1 | 3.93% (inactive) | 
19 | O=C(NCc1cccnc1)c1ccc2nc([C@@H]3O[C@H](CO)[C@H](O)[C@H](O)[C@H]3O)[nH]c2c1 | -1.88% (inactive) | 
20 | CCCC(=O)N1CCC1(C)C(=O)NCc1ccc(C(C)C)cc1 (stereo unspecified) | 5.11% (inactive) | 
21 | C/C(=N\NC(=O)CSc1nc2ccccc2c(=O)n1-c1ccccc1C)c1cccs1 |  | 2.31 µM (active)
22 | Brc1ccc2ncnc(NCc3cccnc3)c2c1 | 3.72% (inactive) | 
23 | C=CCc1ccc(OCCOc2cccc(/C=N/n3cnnc3)c2)c(OC)c1 | -18.5% (inactive) | 
24 | CNC(=O)c1sc(NCc2ccccc2OC)nc1C | -22.9% (inactive) | 
25 | CCOC(=O)c1c(NC(=O)Cn2nc(C(F)(F)F)cc2C)sc2c1CCC2 |  | 20.6 µM (active)
26 | CCC1=NN(C(=O)Cc2ccc([N+](=O)[O-])cc2)C(O)(c2ccc(Br)cc2)C1 (stereo unspecified) |  | 13 µM (active)
27 | COc1ccc(C(C)(NC(C)=O)c2nc(-c3ccc(S(C)(=O)=O)cc3)cs2)cc1 (stereo unspecified) | 1.16% (inactive) | 
28 | COCCNc1nc(NCc2ccc(NC(C)=O)cc2)c2sccc2n1 | 23.4% (inactive) | 
29 | Cc1cccc(-n2c(N)c(C(=O)N3CCN(C)CC3)sc2=S)c1 | -2.49% (inactive) | 
30 | O=S1(=O)CC(N2CCN(Cc3ccccc3F)CC2)CN1Cc1cn(Cc2ccccc2)nn1 (stereo unspecified) | 3.29% (inactive) | 
31 | C[C@@H]1CN([C@H](C)CO)C(=O)CCCn2cc(nn2)CO[C@H]1CN(C)S(C)(=O)=O | -10.7% (inactive) | 
